PubChem BioAssay AID1159580 (chemical genetic matrix, 2015)
In all, about 5,500 compounds went through this assay and about 2,000 (36%) were called active. Another 18% or so got no clear call; they are omitted. No stated cut-off is given here; in the data, active means normalized growth mostly below about 0.91 (no sharp cut-off); inconclusive means no clear call, values can overlap the other calls; inactive means mostly above about 0.92. The list shows a part of the results.

Assay: chemical genetic growth profiling, strain panel (AID 1159580);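 further: tested at 20 µM; growth read once vehicle control cultures reached saturation at 30 °C; 1 = growth at the plate median or of vehicle wells; lower values mean less growth of the strain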
Conditions: growth OD

Measured: normalized growth

CC(=O)O[C@H]1C[C@@]2(C)[C@@H](C[C@@H](O)C3[C@]2(C)CC[C@H]2[C@H](C)[C@H](O)CC[C@]32C)/C1=C(/CCC=C(C)C)C(=O)O (some centres undefined)
inactive: S. cerevisiae deletion strains, locus YJL187C, strain SWE1 (second series), active compounds read low 1.01 | S. cerevisiae deletion strains, locus YJL187C, strain SWE1, active compounds read low 1.04 | S. cerevisiae deletion strains, locus YJR043C, strain POL32, active compounds read low 1 | S. cerevisiae deletion strains, locus YJR066W, strain TOR1, active compounds read low 0.983 | S. cerevisiae deletion strains, locus YKL009W, strain mrt4, active compounds read low 0.99 | S. cerevisiae deletion strains, locus YKL068W, active compounds read low 1.01 | S. cerevisiae deletion strains, locus YKL085W, strain MDH1 (second series), active compounds read low 0.997 | S. cerevisiae deletion strains, locus YKL085W, strain MDH1, active compounds read low 0.997 | S. cerevisiae deletion strains, locus YKL160W, strain elf1, active compounds read low 1.07 | S. cerevisiae deletion strains, locus YKL190W, strain CNB1, active compounds read low 1.01 | S. cerevisiae deletion strains, locus YKR001C, strain vps1, active compounds read low 1.03 | S. cerevisiae deletion strains, locus YKR026C, strain gcn3, active compounds read low 1.01 | S. cerevisiae deletion strains, locus YKR091W, strain srl3, active compounds read low 1.03 | S. cerevisiae deletion strains, locus YLL001W, strain dnm1, active compounds read low 1.04 | S. cerevisiae deletion strains, locus YLL026W, active compounds read low 1.02 | S. cerevisiae deletion strains, locus YLL041C, strain sdh2, active compounds read low 1.02 | S. cerevisiae deletion strains, locus YLR027C, strain aat2, active compounds read low 1.01 | S. cerevisiae deletion strains, locus YLR039C, strain RIC1, active compounds read low 0.996 | S. cerevisiae deletion strains, locus YLR058C, strain SHM2, active compounds read low 1.04 | S. cerevisiae deletion strains, locus YLR102C, strain apc9, active compounds read low 1.02 | S. cerevisiae deletion strains, locus YLR113W, strain HOG1, active compounds read low 0.957 | S. cerevisiae deletion strains, locus YLR221C, strain rsa3, active compounds read low 1.06 | S. cerevisiae deletion strains, locus YLR258W, strain gsy2, active compounds read low 1.03 | S. cerevisiae deletion strains, locus YLR262C, strain YPT6 (second series), active compounds read low 0.991 | S. cerevisiae deletion strains, locus YLR262C, strain YPT6, active compounds read low 0.997 | S. cerevisiae deletion strains, locus YLR268W, strain sec22, active compounds read low 1.01 | S. cerevisiae deletion strains, locus YLR320W, strain mms22, active compounds read low 1.06 | S. cerevisiae deletion strains, locus YLR330W, strain CHS5, active compounds read low 1.01 | S. cerevisiae deletion strains, locus YLR342W, strain FKS1 (second series), active compounds read low 1.03 | S. cerevisiae deletion strains, locus YLR342W, strain FKS1, active compounds read low 1.04 | S. cerevisiae deletion strains, locus YLR357W, strain rsc2, active compounds read low 1.1 | S. cerevisiae deletion strains, locus YLR370C, strain arc18, active compounds read low 1.03 | S. cerevisiae deletion strains, locus YLR371W, strain rom2, active compounds read low 1.01 | S. cerevisiae deletion strains, locus YLR384C, strain iki3, active compounds read low 1.04 | S. cerevisiae deletion strains, locus YLR418C, strain cdc73, active compounds read low 1.05 | S. cerevisiae deletion strains, locus YML016C, strain PPZ1, active compounds read low 1 | S. cerevisiae deletion strains, locus YML032C, strain rad52, active compounds read low 1.02 | S. cerevisiae deletion strains, locus YML120C, strain ndi1, active compounds read low 1.05 | S. cerevisiae deletion strains, locus YML124C, strain tub3, active compounds read low 1.03 | S. cerevisiae deletion strains, locus YMR058W, strain fet3, active compounds read low 1.03 | S. cerevisiae deletion strains, locus YMR078C, strain ctf18, active compounds read low 1.02 | S. cerevisiae deletion strains, locus YMR125W, strain sto1, active compounds read low 1.04 | S. cerevisiae deletion strains, locus YMR129W, active compounds read low 1.02 | S. cerevisiae deletion strains, locus YMR205C, strain PFK2, active compounds read low 1.04 | S. cerevisiae deletion strains, locus YMR223W, strain ubp8, active compounds read low 1.05 | S. cerevisiae deletion strains, locus YMR231W, strain pep5, active compounds read low 1.02 | S. cerevisiae deletion strains, locus YMR307W, strain GAS1, active compounds read low 0.995 | S. cerevisiae deletion strains, locus YNL067W, strain RPL9B, active compounds read low 1.01 | S. cerevisiae deletion strains, locus YNL071W, strain lat1, active compounds read low 1.03 | S. cerevisiae deletion strains, locus YNL153C, strain GIM3, active compounds read low 1.02 | S. cerevisiae deletion strains, locus YNL183C, strain NPR1, active compounds read low 0.936 | S. cerevisiae deletion strains, locus YNL209W, strain ssb2, active compounds read low 1.03 | S. cerevisiae deletion strains, locus YNL233W, strain BNI4, active compounds read low 1.01 | S. cerevisiae deletion strains, locus YNL248C, strain rpa49, active compounds read low 1.05 | S. cerevisiae deletion strains, locus YNL250W, strain rad50, active compounds read low 1.03 | S. cerevisiae deletion strains, locus YNL271C, strain bni1, active compounds read low 1.02 | S. cerevisiae deletion strains, locus YNL298W, strain CLA4, active compounds read low 1.02 | S. cerevisiae deletion strains, locus YNL307C, strain MCK1, active compounds read low 1.03 | S. cerevisiae deletion strains, locus YNL322C, strain KRE1 (second series), active compounds read low 1.05 | S. cerevisiae deletion strains, locus YNR049C, strain mso1, active compounds read low 1.05 | S. cerevisiae deletion strains, locus YNR052C, strain pop2, active compounds read low 1.03 | S. cerevisiae deletion strains, locus YOL012C, strain htz1 1.07 | S. cerevisiae deletion strains, locus YOL147C, strain pex11, active compounds read low 1.04 | S. cerevisiae deletion strains, locus YOR001W, strain rrp6, active compounds read low 1.01 | S. cerevisiae deletion strains, locus YOR061W, strain CKA2, active compounds read low 0.999 | S. cerevisiae deletion strains, locus YOR069W, strain VPS5, active compounds read low 1.02 | S. cerevisiae deletion strains, locus YOR070C, strain gyp1, active compounds read low 1.03 | S. cerevisiae deletion strains, locus YOR080W, strain dia2, active compounds read low 1.04 | S. cerevisiae deletion strains, locus YOR083W, strain WHI5, active compounds read low 1.06 | S. cerevisiae deletion strains, locus YOR106W, strain vam3, active compounds read low 1.04 | S. cerevisiae deletion strains, locus YOR136W, strain idh2, active compounds read low 1.02 | S. cerevisiae deletion strains, locus YOR144C, strain elg1, active compounds read low 1.02 | S. cerevisiae deletion strains, locus YOR184W, strain ser1, active compounds read low 1.02 | S. cerevisiae deletion strains, locus YOR231W, strain MKK1, active compounds read low 0.956 | S. cerevisiae deletion strains, locus YOR265W, strain rbl2, active compounds read low 1.02 | S. cerevisiae deletion strains, locus YOR270C, strain vph1, active compounds read low 1 | S. cerevisiae deletion strains, locus YOR290C, strain snf2, active compounds read low 0.974 | S. cerevisiae deletion strains, locus YOR316C, strain cot1, active compounds read low 1.02 | S. cerevisiae deletion strains, locus YPL051W, strain arl3, active compounds read low 1.04 | S. cerevisiae deletion strains, locus YPL078C, strain atp4, active compounds read low 1.02 | S. cerevisiae deletion strains, locus YPL106C, strain sse1, active compounds read low 1.07 | S. cerevisiae deletion strains, locus YPL240C, strain hsp82, active compounds read low 1.03 | S. cerevisiae deletion strains, locus YPL256C, strain CLN2, active compounds read low 0.986 | S. cerevisiae deletion strains, locus YPR119W, strain clb2, active compounds read low 1.02 | S. cerevisiae deletion strains, locus YPR141C, strain kar3, active compounds read low 1.03 | S. cerevisiae deletion strains, locus YPR163C, strain tif3, active compounds read low 1.04 | S. cerevisiae deletion strains, locus YPR167C, strain met16, active compounds read low 1.03 | S. cerevisiae deletion strains, strain wtn01, active compounds read low 1.02 | S. cerevisiae strains, strain wild type, active compounds read low 1.01
